# Measured values as given in ChEMBL document CHEMBL3988442, “University of Dundee, Small-Polar-MMV Screening Library” (2021).
# In all, about 48,000 compounds went through this assay and about 13,000 (27%) showed an effect of 50% or more. The list shows a part of the results.
# Tested on: Wolbachia pipientis
# Assay: Anti-Wolbachia Cell-Based Screen
# Assay type: functional
# Design: scale not given: in the data most compounds retested in dose-response had high values
# Settings: 5 µM
row,Structure (SMILES),Percent Effect [%]
1,Cc1nc(NC(=O)C2CCCN(C(=O)C3CC3)C2)sc1C (stereo not given),22.45
2,CCS(=O)(=O)N1CCC(c2nc3ccc(-c4ccccc4)cn3n2)CC1,-9.682
3,O=C(N1CCN(CCO)CC1)C1(O)Cc2ccccc2C1,-5.424
4,Cc1nn(C)c(Cl)c1C1CCCN1c1ncnc2[nH]ccc12 (stereo not given),-15.05
5,COCC1CN(Cc2ccc(C)o2)Cc2cn(C)nc21.O=C(O)C(F)(F)F.O=C(O)C(F)(F)F (stereo not given),-19.49
6,Cc1cc(C)c(CNC(=O)NC2CCN(C(=O)C(C)C)CC2)c(C)c1,11.56
7,CSc1nnc(C2CCN(C(=O)N3CCCC3)CC2)n1C(C)C,114
8,CN(CC1CCCCO1)c1nc2c(cc1C(N)=O)CCC2 (stereo not given),-5.698
9,NC(=O)c1cc(C2CCCN(CCc3ccc4c(c3)CCO4)C2)n[nH]1 (stereo not given),94.15
10,CCOCCCNCc1cc(O)c2cc(C)ccc2n1,-26.14
11,Cl.OC[C@H]1CC[C@]2(CC1)CN(Cc1ccccc1F)Cc1ccccc1O2,-7.813
12,Cc1cccc2c1nc1n2[C@@H](CNC(=O)c2cncnc2)COC1,-4.11
13,CS(=O)(=O)c1ccc(CN2C[C@@H]3OCC(=O)N(CC(N)=O)[C@@H]3C2)cc1,4.5
14,N#Cc1ccccc1OCCN1CCCC(c2noc(C3CC3)n2)C1 (stereo not given),29.76
15,CCC(C)N1CCC(Oc2ccc(C(=O)NCCN(C)C)cc2Cl)CC1 (stereo not given),0.8675
16,Nc1ncc(-c2ccc(F)cc2)c(C2CCCNC2)n1 (stereo not given),107.7
17,CCc1nnc2n1CCN(Cc1csc(-c3cnn(C)c3)n1)C2,-17.9
18,COCCS(=O)(=O)Nc1ccc(-n2nccc2C(F)(F)F)cc1,0.6513
19,O=C(O)C(F)(F)F.O=C1CCCN1Cc1ncn2c1CN(C(=O)N1CCCC1)CCC2,106.2
20,O=C1CC(c2ccncc2)C2(CCN(CCO)CC2)N1 (stereo not given),-11.83
21,Cc1noc(C)c1CNCC1CCCN1c1cccnn1 (stereo not given),5.268
22,Cn1cc(-c2nc(CNCCn3cccn3)cs2)cn1,1.057
23,CN(C)C(C(=O)N1CCCC1)c1ccccc1F (stereo not given),1.504
24,Cc1c(NC(C)C(C)C)cccc1C(=O)NCc1ccnn1C (stereo not given),9.043

row,Structure (SMILES),Percent Effect [%]
1,CCOc1cc(=O)n2c(c1C(=O)OCc1cccc(C)c1)CCCC2,85.47
2,CC(C)c1ccc(/C=C/CC(=O)NC2CCN(C(N)=O)CC2)cc1,-28.76
3,CC(Cn1cncc1-c1cnn(C2CCCCC2)c1)N1CCCCC1.Cl (stereo not given),109.8
4,O=C(c1ccnc(C2CCNCC2)c1)N1CCCC(CO)C1 (stereo not given),100.1
5,Cc1ccccc1-n1cc(CN(C)C[C@@H]2CCCN3CCCC[C@H]23)cn1,9.143
6,Cc1ncc2c(n1)CCN(C(=O)Cc1c(C)noc1C)C2,-7.344
7,Cc1nccc(N2CCC(=O)N(Cc3ccc(F)cc3)C(C(C)C)C2)n1 (stereo not given),-4.712
8,CN1CCC(N(C)C[C@H]2CC[C@@H](Cc3ccc4occc4c3)O2)CC1,-18.26
9,Cc1n[nH]c(C2CN(C(=O)c3ccn(C)c(=O)c3)CCO2)n1 (stereo not given),0.6849
10,CC(C)[C@@H]1CN(S(=O)(=O)Cc2ccccc2)C[C@H]1C(=O)O,3.081
11,Cc1cc2[nH]c(=O)c(=O)[nH]c2cc1S(=O)(=O)NC1CCC(C)CC1 (stereo not given),107.5
12,Cc1csc(CN(CC2CCCO2)C(=O)c2ccc(C)nc2C)n1 (stereo not given),-5.335
13,CC(C)c1ccsc1C(=O)N1CCCN(Cc2cscn2)CC1,10.39
14,O=C(c1ccoc1)N1CCC2(C1)CN(c1nccs1)C2,-3.02
15,Cc1cc(C2CCN(C(=O)c3cnn(C)c3)CC2)ccn1,94.31
16,CC[C@@H]1N(Cc2cc(OC)cc(OC)c2)CCC[C@]12CCC(=O)N2C,92.68
17,CCc1ncc2c(n1)CN(C(=O)CNC(=O)C(C)C)C2,-10.3
18,COCC(=O)N1CCC(c2nc3ccc(N4CCOCC4)cn3n2)CC1,-4.439
19,CC(C)n1c2ccccc2c2c1cc(C(=O)N(C)C)n2S(C)(=O)=O,91.91
20,CCN(CC)CC1CN(Cc2nccs2)Cc2nccn2C1.O=C(O)C(F)(F)F.O=C(O)C(F)(F)F (stereo not given),-6.3
21,CN(Cc1cncnc1)Cc1cn2c(n1)CN(C1CCOC1)CC2.O=C(O)C(F)(F)F.O=C(O)C(F)(F)F (stereo not given),-14.81
22,CC1(C)CC(N2Cc3nc(N)ncc3C2=O)CC(C)(C)N1,-10.52
23,CCc1c(C)nc2cc(C3CCN(Cc4ccccc4F)C3)nn2c1O (stereo not given),-15.15
24,O=S(=O)(NCC1(O)CCOCC1)c1c(F)cccc1F,-2.026

row,Structure (SMILES),Percent Effect [%]
1,O=C(c1ccco1)N1CCCC2(C1)CN(c1nncs1)CCO2 (stereo not given),86.33
2,CC(C)c1nc(C2CCCN2CCCc2nc3ccccc3o2)no1 (stereo not given),6.375
3,CC1CCN(C(=O)c2ccnc(-n3cncn3)c2)c2ccccc21 (stereo not given),8.063
4,CNC(=O)C1CCC(NC(=O)c2cc(C3CC3)n(C(C)(C)C)n2)CC1 (stereo not given),117.3
5,Cc1nn(CCO)c(C)c1CNC1CCc2c(F)cccc21 (stereo not given),1.037
6,Cc1cncc(NCC(O)c2ccco2)n1 (stereo not given),11.88
7,CC(C)N1CCC(CNC(=O)COc2ccc(F)cc2F)C1 (stereo not given),8.17
8,Cc1cc(C(=O)NS(C)(=O)=O)ccc1I,1.042
9,COc1ncccc1CNC(=O)c1c[nH]c(=O)c(Br)c1,-2.261
10,OCCCN1CCCC1c1cccc(Br)c1 (stereo not given),-6.004
11,Cc1nc(N2CCOc3ccc(CO)cc3C2)c2nc(C)oc2n1,-3.074
12,CN(C)c1cccc(C2CCCN2CCCN2CCOC2=O)c1 (stereo not given),-17.44
13,O=C(c1ccco1)N1CCc2onc(CN3CCCC3)c2C1,-15.89
14,CCN1CC(COc2ccccc2)Oc2ncccc2S1(=O)=O (stereo not given),122.7
15,N#Cc1cccc(CN2Cc3nccn3CC(CN3CCCC3)C2)c1.O=C(O)C(F)(F)F.O=C(O)C(F)(F)F (stereo not given),90.25
16,O=C(NCC(CO)Cc1cccc(OC(F)(F)F)c1)c1cnccn1 (stereo not given),103
17,CCSc1cc(C(=O)NC(C)c2cccc(N3CCOC3=O)c2)ccn1 (stereo not given),-4.217
18,CCN(CC1CCOCC1)C(=O)Cn1ccccc1=O,-19.1
19,O=C(O)C(F)(F)F.O=C(O)C(F)(F)F.O=C(O)C(F)(F)F.c1cncc(CN2CC[C@@H]3O[C@H](COCCN4CCCC4)CC[C@@H]32)c1,86.61
20,COCCN1C(=O)CO[C@@H]2CN(S(=O)(=O)c3ccccc3)C[C@H]21,3.273
21,CCO[C@@H]1CC[C@H]2[C@H]1OCCN2S(=O)(=O)c1cn(C)cn1,-10.77
22,Cc1ccc2nc(CN(Cc3ccc(C#N)cc3)C(C)C)cc(=O)n2c1,-2.733
